Records with an inconclusive call do not appear. Where a call stands in place of a potency, no number is given. The source made the active and inactive calls. Calls come from the whole dose curve; as a rule, active = well fitted inhibition curve with a large enough effect; inconclusive = small, poorly fitted or top-dose-only effect; inactive = flat fitted curve, though single readings scatter.
What was measured:
Experiment in all cases: qHTS profiling for inhibitors of Plasmodium falciparum proliferation (AID 504749); note: nearly all actives have a fitted effect of over 60% in size
Conditions in all cases: P. falciparum in erythrocytes, SYBR Green DNA, 72 h; series mostly up to 28.7 µM
[1] = system: CP256
In short: (§1)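 Each compound contacts P. falciparum-infected red blood cells for 72 h at 37 C; lysis buffer (Tris, EDTA, saponin, Triton X, SYBR Green I) is added and fluorescence measured next morning; values normalized to controls.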

[2] = system: CP260
In short: as §1

[3] = system: CP262
In short: as §1

[4] = system: CP265
In short: as §1

[5] = system: CP266
In short: as §1

[6] = system: CP268
In short: as §1

[7] = system: CP269
In short: as §1

[8] = system: CP286
In short: as §1

[9] = system: CP291
In short: as §1

[10] = system: CP297
In short: as §1

[11] = system: CP305
In short: as §1

[12] = system: CP315
In short: as §1

[13] = system: CP325
In short: as §1

[14] = system: CP329
In short: as §1

[15] = system: CP335
In short: as §1

[16] = system: DFO2036
In short: as §1

[17] = system: DIV14
In short: as §1

[18] = system: DIV17
In short: as §1

[19] = system: DIV30
In short: as §1

[20] = system: Dd2
In short: as §1
Potency is the fitted concentration of half-maximal effect.

| SMILES | Potency [1] | Potency [2] | Potency [3] | Potency [4] | Potency [5] | Potency [6] | Potency [7] | Potency [8] | Potency [9] | Potency [10] | Potency [11] | Potency [12] | Potency [13] | Potency [14] | Potency [15] | Potency [16] | Potency [17] | Potency [18] | Potency [19] | Potency [20] |
| --- | --- | --- | --- | --- | --- | --- | --- | --- | --- | --- | --- | --- | --- | --- | --- | --- | --- | --- | --- | --- |
| COc1ccc(-c2ccc3cc(C(=O)O)ccc3c2)cc1C12CC3CC(CC(C3)C1)C2 | inactive | inactive | inactive | inactive | inactive | inactive | inactive | inactive | inactive | inactive | inactive | inactive | inactive | inactive | inactive | inactive | inactive | inactive | inactive | inactive |
| S=P(N1CC1)(N1CC1)N1CC1 | inactive | inactive | inactive | inactive | inactive | inactive | inactive | inactive | inactive | inactive | inactive | inactive | inactive | inactive | inactive | inactive | inactive | inactive | – | inactive |
| CN1CCN(c2c(F)cc3c(=O)c(C(=O)O)cn(CCF)c3c2F)CC1 | inactive | inactive | inactive | inactive | inactive | inactive | inactive | inactive | inactive | inactive | inactive | inactive | inactive | inactive | inactive | inactive | – | inactive | inactive | inactive |
| Cc1ccnc2c1NC(=O)c1cccnc1N2C1CC1 | inactive | inactive | inactive | inactive | inactive | inactive | inactive | inactive | inactive | inactive | inactive | inactive | inactive | inactive | inactive | inactive | inactive | inactive | inactive | inactive |
| CCCN[C@H]1CCc2nc(N)sc2C1 | inactive | inactive | inactive | inactive | – | inactive | inactive | inactive | inactive | inactive | inactive | inactive | inactive | inactive | inactive | inactive | inactive | inactive | inactive | inactive |
| COc1cc([C@@H]2c3cc4c(cc3[C@H](O)[C@H]3COC(=O)[C@H]23)OCO4)cc(OC)c1OC | 8910 nM (active) | 2820 nM (active) | inactive | 2510 nM (active) | – | 9530 nM (active) | 4260 nM (active) | 4470 nM (active) | – | 15100 nM (active) | 6750 nM (active) | – | 13500 nM (active) | – | 3380 nM (active) | 2820 nM (active) | 2130 nM (active) | 1690 nM (active) | 6750 nM (active) | 2240 nM (active) |
| COc1ccc2cc3[n+](cc2c1OC)CCc1cc2c(cc1-3)OCO2 | 282 nM (active) | 891 nM (active) | 757 nM (active) | 891 nM (active) | – | 1350 nM (active) | 953 nM (active) | 562 nM (active) | 1510 nM (active) | 1350 nM (active) | 757 nM (active) | 1070 nM (active) | 953 nM (active) | 953 nM (active) | 953 nM (active) | 891 nM (active) | 849 nM (active) | 1070 nM (active) | 1350 nM (active) | 794 nM (active) |

Source: PubChem BioAssay (NCATS)
